Most compounds without a hit are left out; they make up all but 0.99% or so of the library.
SARS PLpro yeast – qHTS of Yeast-based Assay for SARS-CoV PLP; S. cerevisiae expressing SARS-CoV PLpro, growth rescue; Potency, µM (series often up to 32.9 µM), for the others: at the highest dose activity, positive = growth rescue, usual class: activators; 330,000 compounds, 0.19% hits; calls by dose curve; note: 0% is about no effect; nearly all actives have a fitted effect of over 55% in size
NS1 function inh – qHTS Assay for Inhibitors of Influenza NS1 Protein Function | Potency, µM (series often up to 46.1 µM), for the others: at the highest dose activity, positive = more growth | 270,000 compounds, 0.4% hits | AID 2326, 2010; calls by dose curve; note: actives are rising curves; nearly all actives have a fitted effect of over 50% in size
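A cell-based growth assay was used: compounds that relieve NS1-induced slow growth of budding yeast raise OD600. Assay medium was yeast nitrogen base with ammonium sulphate and -URA supplement, pH 6.0, with 2% galactose.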
AmpC inh detg – qHTS Inhibitors of AmpC Beta-Lactamase (assay with detergent). P00811. AmpC hydrolysis of nitrocefin, absorbance 480 nm, 0.01% Triton. Potency, µM (highest dose often 114 µM), for the others: at the top dose activity change, negative = inhibition, most hits filed as inhibitors. 370,000 compounds, 0.041% hits. AID 485294, 2010;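 note: 0% = no-compound wells and -100% = no-enzyme wells; nearly all actives have a fitted effect of over 25% in size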
Target sequence (P00811 whole entry, looked up): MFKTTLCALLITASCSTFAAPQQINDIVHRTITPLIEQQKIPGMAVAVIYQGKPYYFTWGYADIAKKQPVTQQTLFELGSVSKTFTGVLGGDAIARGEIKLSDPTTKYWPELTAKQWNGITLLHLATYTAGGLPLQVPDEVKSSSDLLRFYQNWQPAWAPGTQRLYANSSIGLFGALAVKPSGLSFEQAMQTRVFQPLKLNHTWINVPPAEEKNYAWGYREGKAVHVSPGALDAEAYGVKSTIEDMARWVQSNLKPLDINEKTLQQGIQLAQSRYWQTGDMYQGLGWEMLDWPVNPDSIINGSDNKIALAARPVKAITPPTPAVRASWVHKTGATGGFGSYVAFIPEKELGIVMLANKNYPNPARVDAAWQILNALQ
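AmpC (5.3 nM in the dispensed reagent) in 20 mM phosphate pH 7.0 with 0.01% (detergent screen) or 0.0001% Triton X-100 was preincubated with compounds for 15 min at room temperature. Nitrocefin was then added from an 800 uM solution, and hydrolysis was followed at 480 nm.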
AmpC no deterg – qHTS Inhibitors of AmpC Beta-Lactamase (assay without detergent); P00811; AmpC nitrocefin hydrolysis, absorbance 480 nm, 0.0001% Triton; Potency, µM (top dose mostly 57.1 µM), for inactives: at the top dose activity change, negative = inhibition, actives largely listed as inhibitors; 330,000 compounds, 0.52% hits;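 note: plate controls were no compound for no effect and no enzyme for full effect; nearly all actives have a fitted effect of over 20% in size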
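20 mM phosphate pH 7.0 + 0.01% (detergent screen) or 0.0001% Triton X-100; 5.3 nM AmpC reagent; cpd preinc 15 min RT; nitrocefin (800 uM stock) to start; A480 q20 s × 4 min; Activity was normalised to no-enzyme and no-compound control wells.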
AMA1 RON2 block – qHTS for Inhibitors of AMA1-RON; Towards Development of Antimalarial Drug Lead: Primary Screen | Plasmodium falciparum AMA1 (3D7) - RON2 peptide interaction | Potency, µM (top dose mostly 58.2 µM), without a hit: at the top dose activity change, negative = inhibition, hits mostly inhibitors | AlphaScreen AMA1-biotinylated RON2 peptide binding | 360,000 compounds, 0.2% hits;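 note: 0% = vehicle wells and -100% = peptide control; nearly all actives have a fitted effect of over 45% in size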
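AMA1 (3D7) with his tag at 25 nM final met compounds first, then biotinylated RON2 peptide at 25 nM; detection used donor plus acceptor beads, 10 µg/mL apiece, read by AlphaScreen after 30 min at room temperature.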
Numbers without * were called inactive. Unless noted, calls come from the whole dose curve; as a rule, active = well fitted curve in the direction sought with a large enough effect; inconclusive = small, poorly fitted or top-dose-only effect, or another doubt; inactive = no such curve, though single readings can be large; an effect the other way counts as inactive or inconclusive. Potency is the fitted concentration of half-maximal effect.

What do the screens show for `Cc1ccc(Cn2c(=O)n(Cc3ccccc3)c(=O)c3oc4ccccc4c32)cc1`?
AmpC inh detg: 24.3%

Results for O=C(O)c1ccccc1/C=N\N=C1c2ccccc2-c2ccccc21 ?
NS1 function inh: -19.4%

How did Cc1cc(C)nc(-n2nc(C)c3c2N(Cc2ccccc2C)C(=O)CC3c2ccc(Cl)cc2)n1 (stereo not given) do in these assays?
AmpC inh detg: 22.6%

Results for CCC(=O)N1CCc2cc(Br)cc(S(=O)(=O)CCC(=O)Nc3cccc(Cl)c3)c21 ?
AmpC inh detg: 5.1%

How did O=C(O)Cc1ccc(N=Nc2c(O)c(C(=O)O)cc3ccccc23)cc1 do in these assays?
SARS PLpro yeast: -1.4%; NS1 function inh: 15.8%; AmpC inh detg: -14.5%; AmpC no deterg: -39.3%; AMA1 RON2 block: inconclusive

What do the screens show for `O=C(Cn1c(=O)oc2cc(S(=O)(=O)N3CCCC3)ccc21)N1CCN(c2ccccn2)CC1`?
SARS PLpro yeast: 4.5%; NS1 function inh: -5.0%; AmpC inh detg: inconclusive; AmpC no deterg: 7.94µM*; AMA1 RON2 block: -4.5%

What do the screens show for `CN(C)c1ccc(N=Cc2nc(-c3ccccc3)oc2O)cc1`?
SARS PLpro yeast: 2.5%; NS1 function inh: -6.2%; AmpC inh detg: -8.8%; AmpC no deterg: -31.3%; AMA1 RON2 block: -8.4%

Results for Cc1cc2oc(C(=O)N(Cc3ccc(N(C)C)cc3)CC3CCCO3)c(C)c2cc1C (stereo not given) ?
SARS PLpro yeast: -51.4%; NS1 function inh: -29.0%; AmpC inh detg: -1.1%; AmpC no deterg: 67.2%; AMA1 RON2 block: 14.1µM*

Results for NC(=O)[C@@H]1CCNc2c(I)cc([N+](=O)[O-])cc2C(=O)N[C@@H](CO)C(=O)N[C@@H](Cc2ccc(O)cc2)C(=O)N1 ?
SARS PLpro yeast: 1.8%; NS1 function inh: 11.2µM*; AmpC inh detg: 4.8%; AmpC no deterg: -3.1%

Results for O=C1CCCc2cc(S(=O)(=O)N3CCC(C(=O)NCc4ccccc4)CC3)ccc2N1 ?
SARS PLpro yeast: -0.8%; NS1 function inh: -7.3%; AmpC inh detg: -0.9%; AmpC no deterg: -2.8%; AMA1 RON2 block: 4.8%

Results for Cc1ccc(C)n1-c1ccc(N(C)C)cc1 ?
SARS PLpro yeast: -3.4%; AmpC inh detg: 2.2%; AmpC no deterg: -15.6%; AMA1 RON2 block: 28.2µM*

Results for CC(=O)Nc1nnc(-c2ccc(Cl)s2)o1 ?
SARS PLpro yeast: 2.6%; NS1 function inh: 1.6%; AmpC inh detg: 5.4%; AmpC no deterg: 1.58µM*; AMA1 RON2 block: 67.4%

How did COc1cc(-c2coc3c(C(=O)NCc4ccc(N(C)C)cc4)cccc23)ccc1O do in these assays?
AMA1 RON2 block: 31.6µM*

How did COc1ccc(-n2c(SCc3ccccc3F)nc3c([nH]c4ccccc43)c2=O)cc1OC do in these assays?
AmpC inh detg: -8.8%

Results for CN(Cc1ccccc1)C(=O)C(=O)Nc1ccc2nc3n(c(=O)c2c1)CCCCC3 ?
AmpC inh detg: -0.8%

What do the screens show for `CC1=CC(=O)C=CC1=Nc1ccc(N(C)C)cc1`?
AMA1 RON2 block: 3.98µM*

How did CCOC(=O)CNC(=O)c1ccc2[nH]c3c(c2c1)CCCC3 do in these assays?
SARS PLpro yeast: 6.7%; NS1 function inh: -9.3%; AmpC inh detg: -5.7%; AmpC no deterg: -23.1%; AMA1 RON2 block: -4.5%

Results for COc1ccc(/C=N\N2CCN(Cc3ccccc3Cl)CC2)cc1 ?
SARS PLpro yeast: -0.6%; NS1 function inh: 22.3%; AmpC inh detg: 0.4%; AmpC no deterg: -6.8%; AMA1 RON2 block: 15.1%

Results for Cn1c(=O)oc2cc(S(=O)(=O)N3CCCC(C(=O)N4CC=C(c5ccccc5)CC4)C3)ccc21 (stereo not given) ?
SARS PLpro yeast: 4.4%; NS1 function inh: 10µM*; AmpC inh detg: -9.3%; AmpC no deterg: 76.5%

What do the screens show for `CCOC(=O)c1ccc(NC(=O)CSc2nc3ccccc3c(=O)n2CCC(=O)NC2CCCCC2)cc1`?
AmpC inh detg: 7.4%

How did N#Cc1ccc(C(=O)NC(=S)NC2CCCCC2)cc1 do in these assays?
SARS PLpro yeast: -5.7%; AmpC no deterg: -28.4%; AMA1 RON2 block: 71.9%

What do the screens show for `COc1ccc(-c2ccc(C(=O)NCc3ccc(N(C)C)cc3)c3occc23)c(C)c1`?
AMA1 RON2 block: 8.91µM*

How did CCOc1ccc(N2CC(c3nc4ccccc4n3CCCOc3ccccc3OC)CC2=O)cc1 (stereo not given) do in these assays?
AmpC inh detg: -5.5%

Results for O=c1n(Cc2ccc(F)cc2)c2ccccc2c2nc(-c3ccccc3)nn12 ?
AmpC inh detg: -0.2%

Results for Cc1cccc(CS(=O)(=O)c2nnc([C@H](Cc3ccccc3)NC(=O)OC(C)(C)C)o2)c1 ?
SARS PLpro yeast: -31.1%; NS1 function inh: -41.9%; AmpC inh detg: 39.8µM*; AmpC no deterg: -54.7%; AMA1 RON2 block: 5.8%

Results for COc1ccc(N2CCN(C(=O)c3cc(-c4cccs4)nc4ccccc34)CC2)cc1 ?
SARS PLpro yeast: -5.2%; NS1 function inh: 5.7%; AmpC inh detg: -7.9%; AmpC no deterg: 25.0%; AMA1 RON2 block: 12.6µM*

How did CCCOc1ccc(-c2nonc2NC(=O)c2oc3ccc(C)cc3c2C)cc1OCCC do in these assays?
AmpC inh detg: -0.9%

What do the screens show for `COC(=O)C1(C(=O)OC)NOC2C(=O)N(c3ccc(Cl)cc3Cl)C(=O)C21` (stereo not given)?
SARS PLpro yeast: 0.5%; NS1 function inh: 22.7%; AmpC inh detg: 5.5%; AmpC no deterg: 4.47µM*; AMA1 RON2 block: 15.4%

What do the screens show for `O=C(NNC(=O)c1cc2ccccc2cc1O)Nc1ccc(Br)cc1`?
SARS PLpro yeast: -3.6%; NS1 function inh: -5.5%; AmpC inh detg: inconclusive; AmpC no deterg: inconclusive; AMA1 RON2 block: 14.5%

Results for COc1ccccc1NC(=O)C(=O)NCC(c1ccc2c(c1)OCO2)N1CCOCC1 (stereo not given) ?
AmpC inh detg: 1.1%

What do the screens show for `Oc1cccc(Nc2c3ccccc3nc3ccccc23)c1`?
SARS PLpro yeast: -13.0%; NS1 function inh: -48.1%; AmpC inh detg: 10.5%; AmpC no deterg: -52.7%; AMA1 RON2 block: -5.9%

Results for Nc1nc(N)c2c(ccc3c2ccn3Cc2cccc([N+](=O)[O-])c2)n1 ?
AMA1 RON2 block: 31.6µM*

Results for COc1cc2c(cc1OC)C(=Cc1ccc(N(C)C)cc1)C=C2 ?
AMA1 RON2 block: 8.91µM*

How did N#CC1=C(N)Oc2cc(N)ccc2C1c1ccccc1Cl (stereo not given) do in these assays?
SARS PLpro yeast: -0.4%; NS1 function inh: 25.6%; AmpC inh detg: inconclusive; AmpC no deterg: -48.1%; AMA1 RON2 block: 3.2%

From PubChem BioAssay
